Measurements published in PubChem BioAssay AID1159580 (chemical genetic matrix, 2015).
Values joined by “and” are separate entries in the source; they are usually repeats but may differ in a detail not shown here. Equal entries are not always repeated. About 2,000 (36%) of roughly 5,500 compounds were called active. Another 18% or so got no clear call; they are omitted. No stated cut-off is given here; in the data, active means normalized growth mostly below about 0.91 (no sharp cut-off); inconclusive means no clear call, values can overlap the other calls; inactive means mostly above about 0.92. The list shows a part of the results.

Test: chemical genetic growth profiling, strain panel (AID 1159580);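 further: tested at 20 µM; growth read once vehicle control cultures reached saturation at 30 °C; 1 = growth at the plate median or of vehicle wells; lower values mean less growth of the strain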
Settings: S. cerevisiae deletion strains, growth OD

Measured: normalized growth

Cc1cc(O)c(C=O)c(O)c1C(=O)O
inactive: locus YAL021C, strain ccr4, hits give low values 0.991 | locus YAL026C, strain drs2, hits give low values 1.01 | locus YAL030W, strain snc1, hits give low values 0.997 | locus YBL061C, strain skt5, hits give low values 1.01 | locus YBR009C, strain hhf1, hits give low values 1.02 | locus YBR021W, strain FUR4, hits give low values 1.05 | locus YBR023C, strain chs3, hits give low values 1.01 | locus YBR171W, strain sec66, hits give low values 1 | locus YBR229C, strain ROT2, hits give low values 0.999 | locus YBR231C, strain swc5, hits give low values 0.99 | locus YBR279W, strain paf1, hits give low values 0.997 | locus YCL011C, strain gbp2, hits give low values 1.01 | locus YCL016C, strain dcc1, hits give low values 1.01 | locus YCL029C, strain bik1, hits give low values 1.02 | locus YCL061C, strain MRC1, hits give low values 1.01 | locus YCL069W, strain vba3, hits give low values 1 | locus YCR088W, strain abp1, hits give low values 1.01 | locus YDL005C, strain med2, hits give low values 1.01 | locus YDL035C, strain GPR1, hits give low values 1.03 | locus YDL040C, strain nat1, hits give low values 1.01 | locus YDL074C, strain BRE1, hits give low values 1.06 | locus YDL101C, strain DUN1, hits give low values 1.03 | locus YDL185W, strain tfp1, hits give low values 0.987 | locus YDL192W, strain arf1, hits give low values 1.03 | locus YDR001C, strain nth1, hits give low values 0.999 | locus YDR069C, strain doa4, hits give low values 0.977 | locus YDR101C, strain arx1, hits give low values 1.04 | locus YDR137W, strain rgp1, hits give low values 1.01 | locus YDR150W, strain NUM1, hits give low values 0.983 | locus YDR159W, strain sac3, hits give low values 1.01 | locus YDR162C, strain NBP2, hits give low values 1.02 | locus YDR195W, strain ref2 0.99 | locus YDR297W, strain sur2, hits give low values 0.997 | locus YDR318W, strain mcm21, hits give low values 1 | locus YDR334W, strain swr1, hits give low values 0.987 | locus YDR335W, strain msn5, hits give low values 0.991 | locus YDR388W, hits give low values 0.997 | locus YDR392W, strain spt3, hits give low values 0.962 | locus YDR502C, strain sam2, hits give low values 1.03 | locus YEL003W, strain gim4, hits give low values 0.995 | locus YEL037C, strain rad23, hits give low values 0.993 | locus YEL061C, strain CIN8 (second series), hits give low values 0.999 | locus YEL061C, strain CIN8, hits give low values 1.01 | locus YER015W, strain faa2, hits give low values 1 | locus YER016W, strain bim1, hits give low values 1 | locus YER110C, hits give low values 1.01 | locus YER111C, strain swi4, hits give low values 1 | locus YER155C, strain BEM2 (second series), hits give low values 1 | locus YER155C, strain BEM2, hits give low values 1.01 | locus YER167W, strain BCK2, hits give low values 1.03 | locus YFR010W, strain ubp6, hits give low values 0.999 | locus YGL078C, strain dbp3, hits give low values 1.01 | locus YGL086W, strain mad1, hits give low values 1.03 | locus YGL167C, strain pmr1, hits give low values 0.989 | locus YGL173C, strain kem1, hits give low values 1.01 | locus YGL227W, strain vid30, hits give low values 0.999 | locus YGL240W, strain doc1, hits give low values 0.929 | locus YGL248W, strain PDE1, hits give low values 1.03 | locus YGL253W, strain hxk2, hits give low values 1 | locus YGR078C, strain PAC10, hits give low values 1.06 | locus YGR135W, strain pre9, hits give low values 1.02 | locus YGR252W, strain gcn5, hits give low values 1 | locus YHR013C, strain ard1, hits give low values 1.01 | locus YHR027C, strain rpn1, hits give low values 0.992 | locus YHR030C, strain SLT2, hits give low values 1 and 1.02 | locus YHR079C, strain IRE1 (second series), hits give low values 1.01 | locus YHR079C, strain IRE1, hits give low values 1.04 | locus YHR094C, strain hxt1, hits give low values 1.01 | locus YHR129C, strain ARP1, hits give low values 1.02 | locus YHR142W, strain chs7, hits give low values 1.03 | locus YHR200W, strain rpn10, hits give low values 1.02 | locus YIL066C, strain RNR3, hits give low values 1.05 | locus YIL073C, strain SPO22, hits give low values 1.12 | locus YIL125W, strain kgd1, hits give low values 1 | locus YIR030C, strain dcg1, hits give low values 1.02 | locus YJL092W, strain hpr5, hits give low values 1.01 | locus YJL095W, strain BCK1 (second series), hits give low values 1.01 | locus YJL095W, strain BCK1, hits give low values 1.1 and 1 | locus YJL115W, strain asf1, hits give low values 0.999 | locus YJL129C, strain trk1, hits give low values 1.05 | locus YJL134W, strain LCB3, hits give low values 0.993 | locus YJL154C, strain vps35, hits give low values 0.996 | locus YJL164C, strain tpk1, hits give low values 1.02 | locus YJL166W, strain qcr8, hits give low values 1.01 | locus YJL168C, strain set2, hits give low values 0.997 | locus YJL187C, strain SWE1 (second series), hits give low values 1.05 | locus YJL187C, strain SWE1, hits give low values 0.998 | locus YJR043C, strain POL32, hits give low values 1.02 | locus YJR066W, strain TOR1, hits give low values 0.93 | locus YJR075W, strain HOC1, hits give low values 1.06 | locus YKL009W, strain mrt4, hits give low values 1.04 | locus YKL068W, hits give low values 0.987 | locus YKL085W, strain MDH1 (second series), hits give low values 1 | locus YKL085W, strain MDH1, hits give low values 1 | locus YKL160W, strain elf1, hits give low values 1.03 | locus YKR001C, strain vps1, hits give low values 1.03 | locus YKR026C, strain gcn3, hits give low values 1.01 | locus YKR091W, strain srl3, hits give low values 1.01 | locus YLL001W, strain dnm1, hits give low values 1.02 | locus YLL026W, hits give low values 1.01 | locus YLL041C, strain sdh2, hits give low values 0.997 | locus YLR027C, strain aat2, hits give low values 1.01 | locus YLR039C, strain RIC1, hits give low values 1.09 | locus YLR058C, strain SHM2, hits give low values 0.965 | locus YLR102C, strain apc9, hits give low values 1.01 | locus YLR113W, strain HOG1, hits give low values 1.07 | locus YLR221C, strain rsa3, hits give low values 1.03 | locus YLR258W, strain gsy2, hits give low values 1 | locus YLR262C, strain YPT6 (second series), hits give low values 1.01 | locus YLR262C, strain YPT6, hits give low values 1.14 | locus YLR268W, strain sec22, hits give low values 1.04 | locus YLR320W, strain mms22, hits give low values 1.05 | locus YLR330W, strain CHS5, hits give low values 1 | locus YLR342W, strain FKS1 (second series), hits give low values 1.01 | locus YLR342W, strain FKS1, hits give low values 1.01 | locus YLR357W, strain rsc2, hits give low values 1.02 | locus YLR370C, strain arc18, hits give low values 1 | locus YLR371W, strain rom2, hits give low values 1.01 | locus YLR384C, strain iki3, hits give low values 0.999 | locus YLR418C, strain cdc73, hits give low values 1.05 | locus YML016C, strain PPZ1, hits give low values 1.01 | locus YML032C, strain rad52, hits give low values 0.985 | locus YML120C, strain ndi1, hits give low values 1.01 | locus YML124C, strain tub3, hits give low values 1.01 | locus YMR058W, strain fet3, hits give low values 0.987 | locus YMR078C, strain ctf18, hits give low values 0.999 | locus YMR125W, strain sto1, hits give low values 1.01 | locus YMR129W, hits give low values 1 | locus YMR205C, strain PFK2, hits give low values 1.05 | locus YMR223W, strain ubp8, hits give low values 1.02 | locus YMR231W, strain pep5, hits give low values 0.989 | locus YMR263W, strain SAP30, hits give low values 1.06 | locus YMR307W, strain GAS1, hits give low values 1.08 | locus YNL067W, strain RPL9B, hits give low values 1.05 | locus YNL071W, strain lat1, hits give low values 1.01 | locus YNL183C, strain NPR1, hits give low values 0.946 | locus YNL209W, strain ssb2, hits give low values 0.992 | locus YNL233W, strain BNI4, hits give low values 1.09 | locus YNL248C, strain rpa49, hits give low values 1.01 | locus YNL250W, strain rad50, hits give low values 0.986 | locus YNL271C, strain bni1, hits give low values 1 | locus YNL298W, strain CLA4, hits give low values 1.01 | locus YNL307C, strain MCK1, hits give low values 1.03 | locus YNL322C, strain KRE1 (second series), hits give low values 1.01 | locus YNR049C, strain mso1, hits give low values 1.01 | locus YNR052C, strain pop2, hits give low values 0.992 | locus YOL012C, strain htz1 0.989 | locus YOL147C, strain pex11, hits give low values 1 | locus YOR001W, strain rrp6, hits give low values 1.02 | locus YOR061W, strain CKA2, hits give low values 1 | locus YOR069W, strain VPS5, hits give low values 1.01 | locus YOR070C, strain gyp1, hits give low values 0.998 | locus YOR080W, strain dia2, hits give low values 0.998 | locus YOR083W, strain WHI5, hits give low values 1.04 | locus YOR106W, strain vam3, hits give low values 1.03 | locus YOR136W, strain idh2, hits give low values 1.03 | locus YOR144C, strain elg1, hits give low values 1 | locus YOR184W, strain ser1, hits give low values 1.05 | locus YOR231W, strain MKK1, hits give low values 1.04 | locus YOR265W, strain rbl2, hits give low values 1.01 | locus YOR270C, strain vph1, hits give low values 1.02 | locus YOR290C, strain snf2, hits give low values 1.02 | locus YOR316C, strain cot1, hits give low values 1.01 | locus YPL051W, strain arl3, hits give low values 0.999 | locus YPL078C, strain atp4, hits give low values 1.01 | locus YPL106C, strain sse1, hits give low values 0.995 | locus YPL240C, strain hsp82, hits give low values 1 | locus YPL241C, strain CIN2, hits give low values 0.995 | locus YPL256C, strain CLN2, hits give low values 1.03 | locus YPR119W, strain clb2, hits give low values 0.999 | locus YPR141C, strain kar3, hits give low values 0.993 | locus YPR163C, strain tif3, hits give low values 1 | locus YPR167C, strain met16, hits give low values 1.01 | strain wtn01, hits give low values 1.04
